Results taken from PubChem BioAssay (NCI).
About 83,000 compounds went through this panel and 20% of them were active in at least one assay; those are over-represented in the sample as a whole.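 Step 1: grow cells in 96-well plates. Step 2: add test compound at a single concentration. Step 3: incubate 48 h. Step 4: record percent growth.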 A number with no mark means an inactive call. Calls of active or inactive are those of the source. How the source made its calls: active means growth percent below 10; inactive means the rest.

Assays:
Experiment in all cases: NCI-60 one-dose screen, 48 h (100 = growth as untreated, 0 = no growth, -100 = all killed)
Conditions in all cases: 10 µM unless noted
[1] = system: SK-MEL-2 melanoma
[2] = system: EKVX NSCLC
[3] = system: SN12C renal
[4] = system: UO-31 renal
[5] = system: TK-10 renal
[6] = system: ACHN renal
[7] = system: CAKI-1 renal
[8] = system: A498 renal
[9] = system: CCRF-CEM leukemia
[10] = system: MOLT-4 leukemia

SMILES	growth [1]	growth [2]	growth [3]	growth [4]	growth [5]	growth [6]	growth [7]	growth [8]	growth [9]	growth [10]
CC1(C)CC(=O)C2=C(C1)OC(C(=O)c1ccccc1)C2c1cccc(Oc2ccccc2)c1 (centres undefined)	25%	36.4%	38.7%	15.6%	63.8%	32.7%	41.6%	49.6%	34.5%	12.2%
COc1ccc(NC(=O)c2sc3nc(C)c(C(=O)c4ccccc4)cc3c2N)cc1	88.8%	94.7%	99.5%	90%	86.6%	95.1%	92.9%	–	95%	88.5%
Cc1c(N2CCCCC2)[nH]c2ccccc12	119%	117%	98.4%	125%	121%	115%	101%	123%	55.1%	110%
CCCCCCCCCCCCCCCCCCOc1ccccc1CC(=O)OCC[N+]1(C)CCCCC1	80.3%	63.1%	24.2%	73.8%	66.2%	94.7%	65.5%	–	6.32% (active)	6.43% (active)
C=C(C)[C@@H]1CC[C@]2(COCCCNCCCN)CC[C@]3(C)[C@H](CC[C@@H]4[C@@]5(C)CC[C@H](OCCCN)C(C)(C)[C@@H]5CC[C@]43C)[C@@H]12	92.6%	47.6%	-83.1% (active)	38.9%	-10.4% (active)	-72.4% (active)	51.9%	90.3%	-37.8% (active)	-15.6% (active)
CCOC(=O)c1cnc2sc(-c3ccc(OC)cc3)nc2c1Cl	102%	90.4%	102%	78.8%	145%	105%	95%	86.8%	96.4%	97.3%
CC1(C)C2=C(C(=O)N1Cc1ccccc1)C(c1ccco1)N(C(=O)C1CCC1)CCN2 (centres undefined)	94.3%	97.4%	93.4%	90.5%	93.9%	111%	91.9%	113%	105%	102%
COc1cc(C2CC(c3cccc(Nc4ccncc4)c3)=Nc3c(N)ncnc3N2)cc(OC)c1OC (centres undefined)	92.6%	87.2%	93.9%	98.5%	110%	95.1%	85%	–	73.2%	85.6%
CN1CCN(Cc2ccc(NC(=O)c3cncc(C#Cc4c(N)ncc5cc(F)ccc45)c3)cc2C(F)(F)F)CC1	-2.97% (active)	69.6%	41.7%	14.6%	67.4%	40.4%	62%	–	-13.6% (active)	-59.6% (active)
COc1cccc(/C=C/C(=O)/C=C(/C=C/c2cccc(OC)c2OC)OB(F)F)c1OC	110%	87.7%	43%	37.8%	68%	19.6%	35.8%	122%	7.53% (active)	9.58% (active)
COC(=O)c1sc(-c2ccc(C)cc2)cc1O	99%	101%	101%	94.1%	99.2%	112%	94.3%	98.5%	103%	87.7%
Cc1cc(C)n(C(=O)CSc2nc3sc4c(c3c(=O)n2-c2ccccc2)CCCCC4)n1	98.3%	97%	91.9%	90.6%	101%	–	95.2%	99.5%	95.5%	95.2%
CCCCCC(C)(O)C(C(=O)O)c1ccccc1 (centres undefined)	108%	104%	97.8%	94.5%	104%	–	100%	90.3%	105%	112%
Cn1cc(-c2ccc3c(Nc4cccc(NC(=O)Nc5cccc(F)c5)c4)ncnc3c2)cn1	43.2%	53%	30.1%	23.7%	39.4%	–	39.8%	41.9%	4.27% (active)	14.3%
C=CCn1c(SCC(=O)Nc2ccc(C(=O)/C=C/c3ccc(Cl)cc3)cc2)nnc1-c1ccc(Cl)c(Cl)c1	76.6%	79.7%	82.3%	54.4%	86.2%	–	63.5%	83.9%	52.9%	45.5%
Cc1[nH]c(C2CC(c3ccc(C(F)(F)F)c(F)c3)=NN2C)c(C)c1C(=O)NCC(F)(F)F (centres undefined)	107%	87.7%	93.1%	72%	116%	–	81.1%	30.8%	93.6%	72.9%
CCN1C(=O)N(CC)C2C1NN=c1s/c(=C\c3ccccc3)c(=O)n12 (centres undefined)	42.5%	47.1%	26.5%	37.9%	65.6%	30.2%	27.1%	–	6.04% (active)	10.9%
CC(C)=CC(=O)C1C(=O)c2ccccc2C1=O	102%	99.4%	95.1%	92.3%	108%	–	81%	87.6%	98.1%	103%
Nc1c(C(=O)c2ccc(Cl)cc2)sc(Nc2ccccc2)c1-c1nc2ccccc2s1	38.5%	59.9%	82.6%	19.3%	-13.3% (active)	26.2%	25.2%	–	60.3%	76.5%
CC/C(=C(/c1ccc(Cl)cc1)c1ccc(OCCN2CCCCCC2)cc1)c1ccccc1	98.7%	85%	77%	61.8%	102%	–	85.1%	80.2%	44.3%	68.8%
CS(=O)(=O)Nc1cc(-c2ccc3ncnc(Nc4cccc(Cl)c4)c3c2)cnc1Cl	-40.6% (active)	-23.9% (active)	16.2%	-2.12% (active)	-20.4% (active)	–	2.5% (active)	-58.1% (active)	14.7%	-16% (active)
Nc1ncc(-c2ccc3ncnc(N4CCc5cc(F)c(Cl)cc54)c3c2)cc1C=O	8.65% (active)	4.02% (active)	12.9%	0.272% (active)	-6.72% (active)	–	-0.981% (active)	-62.8% (active)	18.4%	2.46% (active)
N=C(N)c1ccc(-c2ccc(-c3ccccc3)s2)nc1	104%	88.8%	82.4%	79.9%	106%	–	73.6%	88.3%	68.9%	57.3%
COc1ccc(/C=N\NC(=O)c2ccc3nc(-c4ccc(Cl)cc4)[nH]c3c2)cc1	64.1%	29.4%	6.24% (active)	81.9%	39.1%	21.9%	60.5%	–	65.3%	68.2%
C=C(c1ccc(C(=O)O)c(F)c1)c1cc2c(cc1C)C(C)(C)C=CC2(C)C	87.1%	69.9%	83.1%	81.4%	94.4%	–	81.7%	75.8%	85.3%	87.3%
C=CCNc1ccc2c3c(cccc13)C(=O)N(CC=C)C2=O	116%	99.2%	97.6%	71.5%	97.3%	–	72.9%	89.7%	83%	93.8%
N#C/C(=C\c1cccc2cnccc12)N1N=NC2C=CC=CC21 (centres undefined)	61.3%	40.4%	30.7%	27.2%	55.6%	–	27%	38.5%	10.2%	31.7%
Cc1oc2ccc(O)c(CN3CCCCCC3)c2c1C(=O)Nc1ccc(C(F)(F)F)cc1	78.4%	64.1%	66.7%	40.7%	81.1%	–	50.5%	50.5%	65.2%	64.3%
